Holding throughout (test): DAPPL (digital affinity profiling via proximity ligation, sequencing); 10 mM Tris-HCl pH 7.5, 50 mM NaCl, 1 mM DTT, 4% glycerol, room temperature, 30 min; GST-TFs on glutathione beads, 16-mer random dsDNA library, 0.1% formaldehyde crosslink after washing; high values mean tight binding
One assay deals with HSF1 (Homo sapiens, UniProt Q00613 1-529). The following applies: protein: recombinant; tags: N-terminal GST; chain copies: 3; dsDNA, one strand shown. The method, boiled down: (§1)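 Human transcription factors fused to GST were expressed in yeast, captured on glutathione beads, given DNA barcodes and pooled with a GST-only negative control. Pools were incubated with 200 nmole of a 16-mer random double-stranded DNA library in Tris/NaCl/DTT/glycerol buffer at room temperature for 30 min. They were then washed, crosslinked with 0.1% formaldehyde, proximity-ligated (BsaI/T4 ligase, 1 h, 37 °C), PCR-amplified and sequenced on an Illumina NextSeq500. Binding signal is each 6-mer's read frequency for a factor divided by its frequency for the GST control.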

A further assay addresses T1, GABPA (Homo sapiens, UniProt Q06546 1-454).
T1 sequence: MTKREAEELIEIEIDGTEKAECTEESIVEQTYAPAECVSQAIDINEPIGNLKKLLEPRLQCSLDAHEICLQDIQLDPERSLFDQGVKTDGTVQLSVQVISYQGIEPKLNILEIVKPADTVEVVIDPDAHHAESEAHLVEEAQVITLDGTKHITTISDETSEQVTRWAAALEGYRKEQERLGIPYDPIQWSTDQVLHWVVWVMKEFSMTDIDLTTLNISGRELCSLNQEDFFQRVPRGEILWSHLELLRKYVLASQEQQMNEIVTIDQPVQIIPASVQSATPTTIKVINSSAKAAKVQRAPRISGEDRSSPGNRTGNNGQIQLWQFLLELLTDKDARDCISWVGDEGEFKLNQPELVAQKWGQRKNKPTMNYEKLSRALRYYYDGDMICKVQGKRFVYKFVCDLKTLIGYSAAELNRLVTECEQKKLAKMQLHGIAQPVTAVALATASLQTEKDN
The following applies: protein: recombinant; tags: N-terminal GST; dsDNA, one strand shown. The procedure, abridged:
as §1

The target of another assay is ELF1 (Homo sapiens, UniProt P32519 1-619). As to conditions: protein: recombinant; tags: N-terminal GST; dsDNA, one strand shown. The method, boiled down: as §1
The target in the next assay is T2, EHF (Homo sapiens, UniProt Q9NZC4 1-300).
T2 sequence: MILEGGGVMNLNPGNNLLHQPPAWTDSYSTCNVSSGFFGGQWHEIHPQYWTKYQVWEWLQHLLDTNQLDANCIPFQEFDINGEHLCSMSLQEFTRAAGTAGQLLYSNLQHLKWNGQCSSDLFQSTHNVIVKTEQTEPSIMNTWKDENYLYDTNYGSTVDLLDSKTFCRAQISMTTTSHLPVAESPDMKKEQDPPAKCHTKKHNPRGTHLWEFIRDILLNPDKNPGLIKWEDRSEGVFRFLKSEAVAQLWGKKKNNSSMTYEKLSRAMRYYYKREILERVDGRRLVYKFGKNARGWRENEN
The following applies: protein: recombinant; tags: N-terminal GST; dsDNA, one strand shown. The method, boiled down:
as §1

For another assay, the target named is SPIB (Homo sapiens, UniProt Q01892 1-262). As to conditions: protein: recombinant; tags: N-terminal GST; dsDNA, one strand shown. The method, boiled down: as §1
Another assay deals with T3, ELK3 (Homo sapiens, UniProt P41970 1-407).
T3 sequence: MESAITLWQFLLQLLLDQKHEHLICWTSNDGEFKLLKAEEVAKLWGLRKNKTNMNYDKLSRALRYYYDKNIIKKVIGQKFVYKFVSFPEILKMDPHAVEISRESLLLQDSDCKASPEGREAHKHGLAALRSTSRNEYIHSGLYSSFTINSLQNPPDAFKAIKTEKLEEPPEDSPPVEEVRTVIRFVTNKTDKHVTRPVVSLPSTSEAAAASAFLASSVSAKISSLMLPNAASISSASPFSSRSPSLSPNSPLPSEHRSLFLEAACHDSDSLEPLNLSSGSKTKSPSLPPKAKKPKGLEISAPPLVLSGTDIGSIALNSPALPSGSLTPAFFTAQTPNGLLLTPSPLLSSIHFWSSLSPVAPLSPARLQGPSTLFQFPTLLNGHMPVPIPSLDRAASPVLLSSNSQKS
The following applies: protein: recombinant; tags: N-terminal GST; dsDNA, one strand shown. The method, boiled down:
as §1

The target of a further assay is T4, SPIC (Homo sapiens, UniProt Q8N5J4 1-248).
T4 sequence: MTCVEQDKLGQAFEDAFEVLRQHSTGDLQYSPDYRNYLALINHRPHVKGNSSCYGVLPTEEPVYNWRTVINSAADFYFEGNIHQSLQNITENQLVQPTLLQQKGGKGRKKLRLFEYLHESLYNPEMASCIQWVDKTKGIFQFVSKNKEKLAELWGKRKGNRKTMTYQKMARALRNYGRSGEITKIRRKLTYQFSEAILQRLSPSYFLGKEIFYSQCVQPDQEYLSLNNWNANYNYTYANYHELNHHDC
The following applies: protein: recombinant; tags: N-terminal GST; dsDNA, one strand shown. The procedure, abridged: as §1

A further assay has as its target ELF4 (Homo sapiens, UniProt Q99607 1-663). The following applies: protein: recombinant; tags: N-terminal GST; dsDNA, one strand shown. The procedure, abridged:
as §1

A further assay deals with T5, ETV2 (Homo sapiens, UniProt O00321 1-342).
T5 sequence: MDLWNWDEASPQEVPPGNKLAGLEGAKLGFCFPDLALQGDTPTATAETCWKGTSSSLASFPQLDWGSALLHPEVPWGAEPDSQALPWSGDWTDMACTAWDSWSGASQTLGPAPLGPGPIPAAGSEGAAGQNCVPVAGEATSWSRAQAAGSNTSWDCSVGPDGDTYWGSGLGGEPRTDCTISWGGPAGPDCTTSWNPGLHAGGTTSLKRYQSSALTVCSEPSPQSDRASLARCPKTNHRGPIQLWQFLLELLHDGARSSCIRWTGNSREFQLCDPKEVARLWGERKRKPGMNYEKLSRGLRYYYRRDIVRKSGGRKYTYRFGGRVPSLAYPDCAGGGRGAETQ
The following applies: protein: recombinant; tags: N-terminal GST; dsDNA, one strand shown. The procedure, abridged: as §1

The target of a further assay is ETV1 (Homo sapiens, UniProt P50549 1-477). As to conditions: protein: recombinant; tags: N-terminal GST; dsDNA, one strand shown. The procedure, abridged:
as §1

A further assay deals with T6, ERF (Homo sapiens, UniProt P50548 1-548).
T6 sequence: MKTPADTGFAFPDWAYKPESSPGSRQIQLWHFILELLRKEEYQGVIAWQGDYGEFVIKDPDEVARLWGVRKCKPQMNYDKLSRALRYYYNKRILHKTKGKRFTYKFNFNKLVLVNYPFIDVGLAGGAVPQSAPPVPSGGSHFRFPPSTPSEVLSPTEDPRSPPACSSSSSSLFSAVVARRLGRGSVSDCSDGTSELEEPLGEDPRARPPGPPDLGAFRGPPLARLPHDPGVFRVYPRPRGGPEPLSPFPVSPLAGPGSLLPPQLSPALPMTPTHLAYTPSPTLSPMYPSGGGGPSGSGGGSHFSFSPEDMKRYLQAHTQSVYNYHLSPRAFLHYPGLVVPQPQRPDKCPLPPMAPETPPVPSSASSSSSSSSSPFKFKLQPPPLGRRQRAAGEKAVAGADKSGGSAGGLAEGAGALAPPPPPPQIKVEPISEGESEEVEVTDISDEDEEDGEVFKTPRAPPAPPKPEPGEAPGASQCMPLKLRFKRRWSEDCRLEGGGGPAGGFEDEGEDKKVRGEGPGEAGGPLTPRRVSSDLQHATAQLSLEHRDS
The following applies: protein: recombinant; tags: N-terminal GST; dsDNA, one strand shown. The procedure, abridged: as §1

HSF1, sequence (Q00613 whole entry, the tested form may be a part): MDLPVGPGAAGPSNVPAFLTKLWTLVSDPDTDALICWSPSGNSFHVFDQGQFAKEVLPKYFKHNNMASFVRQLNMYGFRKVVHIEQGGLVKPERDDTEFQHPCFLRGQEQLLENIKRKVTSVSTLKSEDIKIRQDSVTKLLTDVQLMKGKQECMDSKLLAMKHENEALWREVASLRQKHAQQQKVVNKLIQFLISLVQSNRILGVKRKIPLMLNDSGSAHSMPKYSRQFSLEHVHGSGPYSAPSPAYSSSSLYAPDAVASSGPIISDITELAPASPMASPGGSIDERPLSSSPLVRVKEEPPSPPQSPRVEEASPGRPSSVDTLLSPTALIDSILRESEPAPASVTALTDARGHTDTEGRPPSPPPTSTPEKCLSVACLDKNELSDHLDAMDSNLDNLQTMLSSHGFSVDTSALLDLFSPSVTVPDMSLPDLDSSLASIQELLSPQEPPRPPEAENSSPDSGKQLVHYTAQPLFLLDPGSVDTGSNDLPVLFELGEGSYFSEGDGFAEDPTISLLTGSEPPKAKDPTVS
ELF4, sequence (Q99607 whole entry): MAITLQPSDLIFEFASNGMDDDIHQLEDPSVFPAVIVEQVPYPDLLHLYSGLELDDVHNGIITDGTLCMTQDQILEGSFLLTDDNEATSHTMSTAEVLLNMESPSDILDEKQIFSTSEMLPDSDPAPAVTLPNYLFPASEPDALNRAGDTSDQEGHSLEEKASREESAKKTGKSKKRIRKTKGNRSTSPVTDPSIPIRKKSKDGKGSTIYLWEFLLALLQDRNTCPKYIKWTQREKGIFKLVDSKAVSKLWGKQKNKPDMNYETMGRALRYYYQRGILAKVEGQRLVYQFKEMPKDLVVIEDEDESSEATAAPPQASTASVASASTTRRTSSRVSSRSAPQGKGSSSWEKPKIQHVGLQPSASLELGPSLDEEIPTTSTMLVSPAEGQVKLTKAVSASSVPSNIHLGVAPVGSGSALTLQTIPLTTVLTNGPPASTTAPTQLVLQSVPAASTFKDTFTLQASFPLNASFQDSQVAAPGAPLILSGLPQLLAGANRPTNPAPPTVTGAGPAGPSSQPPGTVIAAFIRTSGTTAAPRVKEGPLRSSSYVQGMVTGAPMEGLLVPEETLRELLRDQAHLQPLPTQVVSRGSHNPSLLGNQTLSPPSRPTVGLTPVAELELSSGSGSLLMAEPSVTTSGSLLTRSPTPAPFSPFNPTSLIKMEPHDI
SPIB, sequence (Q01892 whole entry): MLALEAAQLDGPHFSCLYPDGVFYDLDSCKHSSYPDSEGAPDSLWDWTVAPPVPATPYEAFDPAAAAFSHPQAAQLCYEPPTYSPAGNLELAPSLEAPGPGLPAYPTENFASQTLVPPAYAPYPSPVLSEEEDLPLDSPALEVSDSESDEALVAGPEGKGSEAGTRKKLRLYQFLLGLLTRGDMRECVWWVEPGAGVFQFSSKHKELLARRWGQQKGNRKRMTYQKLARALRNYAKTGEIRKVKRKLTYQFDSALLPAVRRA
ETV1, sequence (P50549 whole entry): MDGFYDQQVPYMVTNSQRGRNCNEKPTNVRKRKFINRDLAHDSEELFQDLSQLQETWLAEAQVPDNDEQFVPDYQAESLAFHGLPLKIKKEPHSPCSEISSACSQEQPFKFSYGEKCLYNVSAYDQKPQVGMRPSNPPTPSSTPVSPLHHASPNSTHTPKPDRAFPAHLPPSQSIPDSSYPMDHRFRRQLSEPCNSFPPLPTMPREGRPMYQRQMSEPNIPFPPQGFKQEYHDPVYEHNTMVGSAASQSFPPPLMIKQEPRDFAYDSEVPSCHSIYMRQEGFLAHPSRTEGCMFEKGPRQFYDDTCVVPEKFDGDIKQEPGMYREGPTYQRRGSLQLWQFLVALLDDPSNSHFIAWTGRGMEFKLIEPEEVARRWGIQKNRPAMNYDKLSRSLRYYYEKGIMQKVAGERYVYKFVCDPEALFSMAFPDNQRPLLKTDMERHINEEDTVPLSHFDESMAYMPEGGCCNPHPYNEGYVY
ELF1, sequence (P32519 whole entry): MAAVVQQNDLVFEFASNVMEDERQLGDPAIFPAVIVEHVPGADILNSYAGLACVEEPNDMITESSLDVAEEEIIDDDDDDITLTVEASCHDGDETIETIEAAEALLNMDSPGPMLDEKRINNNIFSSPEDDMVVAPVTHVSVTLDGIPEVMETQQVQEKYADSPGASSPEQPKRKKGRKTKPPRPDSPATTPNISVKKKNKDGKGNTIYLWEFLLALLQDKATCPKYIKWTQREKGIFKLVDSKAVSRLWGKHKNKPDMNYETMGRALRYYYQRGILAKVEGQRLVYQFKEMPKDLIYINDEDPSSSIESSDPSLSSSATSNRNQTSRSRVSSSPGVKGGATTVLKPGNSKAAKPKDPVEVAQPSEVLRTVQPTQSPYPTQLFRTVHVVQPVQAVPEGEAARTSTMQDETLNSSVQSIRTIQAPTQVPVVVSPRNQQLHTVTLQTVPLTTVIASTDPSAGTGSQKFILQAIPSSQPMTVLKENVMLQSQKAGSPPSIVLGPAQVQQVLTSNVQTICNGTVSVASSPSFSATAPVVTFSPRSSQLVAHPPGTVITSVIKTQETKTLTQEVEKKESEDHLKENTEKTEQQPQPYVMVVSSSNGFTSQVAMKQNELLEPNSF

As for TCGCGA, the binding signal with HSF1 is 1.59 fold enrichment (6-mer frequency, TF over GST control).
Turning to TTAGCC, the binding signal was 1.01 fold enrichment (6-mer frequency, TF over GST control) in the assay with GABPA; 1.06 fold enrichment (6-mer frequency, TF over GST control) with ELF1; 1.03 fold enrichment (6-mer frequency, TF over GST control) with EHF; 1 fold enrichment (6-mer frequency, TF over GST control) with SPIB; 1.02 fold enrichment (6-mer frequency, TF over GST control) with ELK3; 1.45 fold enrichment (6-mer frequency, TF over GST control) with HSF1. The binding signal with SPIC was 1.04 fold enrichment (6-mer frequency, TF over GST control); with ELF4 it was 1.01 fold enrichment (6-mer frequency, TF over GST control); in the assay with ETV2, 1.06 fold enrichment (6-mer frequency, TF over GST control); in the assay with ETV1, 1.02 fold enrichment (6-mer frequency, TF over GST control); with ERF, 1.07 fold enrichment (6-mer frequency, TF over GST control).

The values are drawn from article PMC7862700, “An all-to-all approach to the identification of sequence-specific readers for epigenetic DNA modifications on cytosine”.
